The values that follow come from PubChem BioAssay (NCI).

The nature of experiment [1]: NCI Yeast Anticancer Drug Screen. Data for the rad50 strain (AID 155).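 Further: 0% = growth of vehicle-only cultures of the same strain.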 The conditions noted are these: S. cerevisiae rad50 strain growth inhibition, hits give high values. The procedure, abridged:
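Genetically altered yeast (DNA repair pathway); compound treatment; growth inhibition vs vehicle ctrl.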

Experiment [2] in a line: NCI Yeast Anticancer Drug Screen. Data for the mec2-1 strain (AID 157). Conditions: S. cerevisiae mec2-1 strain, hits give high values. The procedure, abridged: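 Compounds were applied to mec2-1 yeast cells. Their growth was then compared with that of vehicle-treated cultures to give growth inhibition.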
Experiment [3] can be described thus: NCI Yeast Anticancer Drug Screen. Data for the sgs1 mgt1 strain (AID 161).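 Further: 0% = growth of cultures given vehicle only.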 The conditions noted are these: S. cerevisiae sgs1 mgt1 strain, hits give high values. The procedure, abridged:
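Compounds are added to genetically altered yeast, and growth is compared with cultures given vehicle alone to give percent inhibition.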

The nature of experiment [4]: NCI Yeast Anticancer Drug Screen. Data for the cln2 rad14 strain (AID 165).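 Further: 0% = growth equal to vehicle treated cultures.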 The conditions noted are these: S. cerevisiae cln2 rad14 strain, hits give high values. The procedure, abridged:
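Strain: cln2 rad14 yeast, altered in cell cycle control and DNA damage repair. Read-out: growth inhibition vs vehicle.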

Experiment [5] is described as follows: NCI Yeast Anticancer Drug Screen. Data for the bub3 strain (AID 167). The conditions noted are these: S. cerevisiae bub3 mutant strain, hits give high values. The procedure, abridged:
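Yeast carrying a defined mutation is treated with each compound, and growth is compared with that of vehicle-exposed cells to give inhibition.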

The nature of experiment [6]: NCI Yeast Anticancer Drug Screen. Data for the mlh1 rad18 strain (AID 175). Conditions: S. cerevisiae mlh1 rad18 strain growth inhibition, hits give high values. The procedure, abridged:
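A repair-deficient yeast strain is exposed to test compound, and growth is scored relative to vehicle-treated controls.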

Setting [7] is: at 5.0 µM (retest, dose inferred, filed as 0.5).
[8] abbreviates: at 50.0 µM (retest, dose inferred, filed as 5.0).

This is part of a sample that, as a whole, favours compounds with a hit. Of some 79,000 tested, about 15% had one in any assay. Unmarked numbers belong to inactive results. Calls of active or inactive are those of the source. No stated cut-off is given here; in the data, active means growth inhibition above about 70%; inactive means the rest.

For the molecule `COc1ccc(Cc2coc3ccccc3c2=O)cc1OC`, the growth inhibition was -1% in experiment [1] (setting [7]); 12% in experiment [1] (setting [8]); -0.55% in experiment [1] (at 50.0 µM); 2% in experiment [2] (setting [7]); 10% in experiment [2] (setting [8]); -2.5% in experiment [2] (at 50.0 µM). Further, the growth inhibition in experiment [3] (setting [7]) is 1%; in experiment [3] (setting [8]), 18%; in experiment [3] (at 50.0 µM), 18.4%; in experiment [4] (setting [7]), 0%; in experiment [4] (setting [8]), 3%; in experiment [4] (at 50.0 µM), 3.8%. In addition, the growth inhibition in experiment [5] (setting [7]) was 23%; in experiment [5] (setting [8]), 68%; in experiment [5] (at 50.0 µM), 71.1% (active); in experiment [6] (setting [7]), -3%; in experiment [6] (setting [8]), 12%; in experiment [6] (at 50.0 µM), 0.95%.

On to `CN(C)CCSCCN1c2ccccc2Sc2ccc(Cl)cc21`, for which the growth inhibition was -5% in experiment [1] (setting [7]); 99% (active) in experiment [1] (setting [8]); 57.5% in experiment [1] (at 50.0 µM); -2% in experiment [2] (setting [7]); 99% (active) in experiment [2] (setting [8]); 99.7% (active) in experiment [2] (at 50.0 µM). The growth inhibition in experiment [3] (setting [7]) was -16%; in experiment [3] (setting [8]), 99% (active); in experiment [3] (at 50.0 µM) it was 98.6% (active); in experiment [4] (setting [7]), -8%; in experiment [4] (setting [8]), 99% (active); in experiment [4] (at 50.0 µM), 99% (active). Moreover, the growth inhibition in experiment [5] (setting [7]) was 4%; in experiment [5] (setting [8]) it was 99% (active); in experiment [5] (at 50.0 µM), 99.2% (active); in experiment [6] (setting [7]), 5%; in experiment [6] (setting [8]) it was 99% (active); in experiment [6] (at 50.0 µM), 99.5% (active).

With `CC(=O)Oc1c(Br)ccc2cc(C(Br)Br)c(C(=O)c3ccccc3)nc12`, the growth inhibition was 55% in experiment [1] (setting [7]); 55% in experiment [1] (setting [8]); 83.6% (active) in experiment [1] (at 50.0 µM); 38% in experiment [2] (setting [7]); 38% in experiment [2] (setting [8]); 87.5% (active) in experiment [2] (at 50.0 µM). Further, the growth inhibition in experiment [3] (setting [7]) is 51%; in experiment [3] (setting [8]), 51%; in experiment [3] (at 50.0 µM), 87.5% (active); in experiment [4] (setting [7]) it was 30%; in experiment [4] (setting [8]), 30%; in experiment [4] (at 50.0 µM), 82.9% (active). Moreover, the growth inhibition in experiment [5] (setting [7]) was 25%; in experiment [5] (setting [8]), 25%; in experiment [5] (at 50.0 µM), 83.9% (active); in experiment [6] (setting [7]), 53%; in experiment [6] (setting [8]), 53%; in experiment [6] (at 50.0 µM), 81.4% (active).

Take `S=c1nc(C(c2ccccc2)c2ccccc2)[nH][nH]1`: the growth inhibition in experiment [1] (setting [7]) was -2%; in experiment [1] (setting [8]), 1%; in experiment [1] (at 50.0 µM), 29.1%; in experiment [2] (setting [7]), -1%; in experiment [2] (setting [8]), 7%; in experiment [2] (at 50.0 µM) it was 1.7%. Also, the growth inhibition in experiment [3] (setting [7]) is 10%; in experiment [3] (setting [8]), 13%; in experiment [3] (at 50.0 µM), 40.4%; in experiment [4] (setting [7]), 0%; in experiment [4] (setting [8]) it was -2%; in experiment [4] (at 50.0 µM) it was 28.1%. Moreover, the growth inhibition in experiment [5] (setting [7]) is 1%; in experiment [5] (setting [8]), 27%; in experiment [5] (at 50.0 µM), 11.6%; in experiment [6] (setting [7]) it was -3%; in experiment [6] (setting [8]), 3%; in experiment [6] (at 50.0 µM), 65.5%.

`CC[C@@H]1O[C@@H]([C@@H]2CC[C@](O)([C@]3(C)CC[C@@H]([C@@H](C)[C@@]4(O)CC[C@H](C)[C@@H](C[C@@]5(O)O[C@@H]([C@@H](C)[C@H](O)C[C@H]6CC[C@H](C)[C@@H]([C@@H](C)C(=O)O)O6)CC[C@@H]5C)O4)O3)O2)CC[C@@]1(C)O`: the growth inhibition in experiment [1] (setting [7]) was 10%; in experiment [1] (setting [8]), 90% (active); in experiment [1] (at 50.0 µM), 88.4% (active); in experiment [2] (setting [7]) it was 34%; in experiment [2] (setting [8]), 94% (active); in experiment [2] (at 50.0 µM), 90.2% (active). The growth inhibition was -9% in experiment [3] (setting [7]); 92% (active) in experiment [3] (setting [8]); 89.2% (active) in experiment [3] (at 50.0 µM); 58% in experiment [4] (setting [7]); 92% (active) in experiment [4] (setting [8]); 88.2% (active) in experiment [4] (at 50.0 µM). The growth inhibition was -14% in experiment [5] (setting [7]); 93% (active) in experiment [5] (setting [8]); 87.2% (active) in experiment [5] (at 50.0 µM); -18% in experiment [6] (setting [7]); 93% (active) in experiment [6] (setting [8]); 87.7% (active) in experiment [6] (at 50.0 µM).

In the case of `O=c1[nH]c2ccc([N+](=O)[O-])c(Cl)c2c2ccccc12`, the growth inhibition in experiment [1] (setting [7]) was 74% (active); in experiment [1] (setting [8]) it was 97% (active); in experiment [1] (at 50.0 µM) it was 9.1%; in experiment [2] (setting [7]) it was 21%; in experiment [2] (setting [8]), 98% (active); in experiment [2] (at 50.0 µM), 12.3%. The growth inhibition in experiment [3] (setting [7]) is 38%; in experiment [3] (setting [8]), 98% (active); in experiment [3] (at 50.0 µM), 9%; in experiment [4] (setting [7]), 9%; in experiment [4] (setting [8]), 95% (active); in experiment [4] (at 50.0 µM) it was -46.8%. Moreover, the growth inhibition was 19% in experiment [5] (setting [7]); 97% (active) in experiment [5] (setting [8]); 1.05% in experiment [5] (at 50.0 µM); 70% (active) in experiment [6] (setting [7]); 96% (active) in experiment [6] (setting [8]); 39.9% in experiment [6] (at 50.0 µM).

In the case of `O=C1OC(c2ccccc2)(c2ccccc2)CC1CN1CCOCC1` (stereo not given), the growth inhibition is -16% in experiment [1] (setting [7]); 73% (active) in experiment [1] (setting [8]); 87.8% (active) in experiment [1] (at 50.0 µM); -4% in experiment [2] (setting [7]); 87% (active) in experiment [2] (setting [8]); 82.6% (active) in experiment [2] (at 50.0 µM). The growth inhibition in experiment [3] (setting [7]) is -1%; in experiment [3] (setting [8]), 84% (active); in experiment [3] (at 50.0 µM), 90% (active); in experiment [4] (setting [7]) it was -9%; in experiment [4] (setting [8]), 72% (active); in experiment [4] (at 50.0 µM), 66%. For the same molecule, the growth inhibition in experiment [5] (setting [7]) was 1%; in experiment [5] (setting [8]), 93% (active); in experiment [5] (at 50.0 µM), 87% (active); in experiment [6] (setting [7]), 2%; in experiment [6] (setting [8]), 88% (active); in experiment [6] (at 50.0 µM), 79.7% (active).

Turning to `N#CC(Nc1cccc(C(F)(F)F)c1)c1ccccc1C(F)(F)F` (stereo not given), the growth inhibition in experiment [1] (setting [7]) was -4%; in experiment [1] (setting [8]), 97% (active); in experiment [1] (at 50.0 µM), 86% (active); in experiment [2] (setting [7]), 3%; in experiment [2] (setting [8]), 97% (active); in experiment [2] (at 50.0 µM) it was 92% (active). For the same molecule, the growth inhibition is -11% in experiment [3] (setting [7]); 97% (active) in experiment [3] (setting [8]); 90.1% (active) in experiment [3] (at 50.0 µM); 25% in experiment [4] (setting [7]); 46% in experiment [4] (setting [8]); 89% (active) in experiment [4] (at 50.0 µM). Further, the growth inhibition in experiment [5] (setting [7]) is 10%; in experiment [5] (setting [8]) it was 97% (active); in experiment [5] (at 50.0 µM) it was 90.5% (active); in experiment [6] (setting [7]), -12%; in experiment [6] (setting [8]), 98% (active); in experiment [6] (at 50.0 µM), 84.8% (active).

Regarding `CCOC(=O)C1=C(c2ccccc2)OC(N)=C(C#N)C1c1ccc(C)cc1` (stereo not given), the growth inhibition was 4% in experiment [1] (setting [7]); 25% in experiment [1] (setting [8]); 77.1% (active) in experiment [1] (at 50.0 µM); 0% in experiment [2] (setting [7]); 66% in experiment [2] (setting [8]); 89.5% (active) in experiment [2] (at 50.0 µM). Further, the growth inhibition was 10% in experiment [3] (setting [7]); 64% in experiment [3] (setting [8]); 92.5% (active) in experiment [3] (at 50.0 µM); -4% in experiment [4] (setting [7]); 29% in experiment [4] (setting [8]); 89% (active) in experiment [4] (at 50.0 µM). Besides, the growth inhibition in experiment [5] (setting [7]) is 1%; in experiment [5] (setting [8]), 50%; in experiment [5] (at 50.0 µM) it was 80.1% (active); in experiment [6] (setting [7]), -2%; in experiment [6] (setting [8]) it was 65%; in experiment [6] (at 50.0 µM), 85.9% (active).

On to `Cc1cc(=O)c2c(ccc3cc4ccccc4cc32)[nH]1`, for which the growth inhibition in experiment [1] (setting [7]) is -6%; in experiment [1] (setting [8]) it was 41%; in experiment [1] (at 50.0 µM), 66.8%; in experiment [2] (setting [7]) it was 0%; in experiment [2] (setting [8]), 58%; in experiment [2] (at 50.0 µM), 38.1%. For the same molecule, the growth inhibition in experiment [3] (setting [7]) was -16%; in experiment [3] (setting [8]), 54%; in experiment [3] (at 50.0 µM), 45.8%; in experiment [4] (setting [7]), -5%; in experiment [4] (setting [8]), 17%; in experiment [4] (at 50.0 µM), 43.8%. Moreover, the growth inhibition in experiment [5] (setting [7]) is -7%; in experiment [5] (setting [8]), 22%; in experiment [5] (at 50.0 µM), 39.6%; in experiment [6] (setting [7]) it was 14%; in experiment [6] (setting [8]), 49%; in experiment [6] (at 50.0 µM), 59.1%.
